Screens: PubChem, National Center for Advancing Translational Sciences (NCATS)
ALDH1A1 inh = ALDH1A1 (human) enzyme inhibition; P00352; Purified ALDH1A1, NADH fluorescence, propionaldehyde substrate; Potency, µM (highest dose often 75.3 µM), hits mostly inhibitors; hit rate 7.3% among 220,000; AID 1030; active = well fitted inhibition curve with a large enough effect, not every such curve was filed as active; inconclusive = small, poorly fitted or top-dose-only effect, or another doubt; inactive = no such curve, though single readings can be large or run the other way
PNC inhibitor = inhibitors of perinucleolar compartment assembly; PC3M PTB-GFP, PNC prevalence imaging, 16 h; hits give low values; activity change (PNC), negative = inhibition, % at 10 µM; hit rate 3.1% among 140,000; AID 2417;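 active = readout at or below -70, meaning at least 70% loss of cells showing the perinucleolar compartment, a nuclear body marking cancer cells; inconclusive = readout between -30 and a set limit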
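Read-out is percentage of cells bearing a perinucleolar compartment, from automated 20x imaging of fixed, Hoechst-stained PC3M PTB-GFP cells. Cells were seeded 4 h, then exposed 16 h to compound (23 nl of library stock) in duplicate plates.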
GLA inh pH 4.5 = alpha-galactosidase A (human) inhibition, pH 4.5; P06280; purified enzyme, 4-MU-alpha-Gal fluorescence, pH 4.5; activity change, negative = inhibition, % at 105 µM; 230,000 tested, under 10 active
HPGD block = blocks human HPGD enzyme activity. purified HPGD, NADH fluorescence kinetic, PGE2 substrate. Potency, µM, hits mostly inhibitors. hit rate 4.3% among 150,000. P15428; active = well fitted inhibition curve with a large enough effect, not every such curve was filed as active; inconclusive = small, poorly fitted or top-dose-only effect, or another doubt; inactive = no such curve, though single readings can be large or run the other way
Target sequence (P15428 whole entry, looked up): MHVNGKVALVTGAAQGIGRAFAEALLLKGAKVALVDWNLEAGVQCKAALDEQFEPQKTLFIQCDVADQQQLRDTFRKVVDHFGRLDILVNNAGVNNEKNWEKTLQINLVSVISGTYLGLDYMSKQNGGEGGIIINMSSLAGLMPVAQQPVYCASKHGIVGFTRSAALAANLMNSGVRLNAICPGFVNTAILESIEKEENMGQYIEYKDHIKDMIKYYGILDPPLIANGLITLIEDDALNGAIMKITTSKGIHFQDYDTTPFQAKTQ
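20 nM HPGD preincubated 15 min at room temperature with compound in 50 mM Tris-HCl pH 8, 0.01% Tween 20. Started with 1 mM NAD+ and 30 uM prostaglandin E2; NADH fluorescence (360/450 nm) read 5 times over 30-s intervals, last minus first.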
GLA spleen mod = inhibitors or activators of human alpha-galactosidase in spleen homogenate; hit rate 0.008% among 240,000; human spleen homogenate, 4MU-alpha-Gal fluorescence, 40 min; P06280; Potency, µM (highest dose often 80 µM), actives largely listed as inhibitors; AID 2107
Target sequence (P06280 32-429 limits assumed): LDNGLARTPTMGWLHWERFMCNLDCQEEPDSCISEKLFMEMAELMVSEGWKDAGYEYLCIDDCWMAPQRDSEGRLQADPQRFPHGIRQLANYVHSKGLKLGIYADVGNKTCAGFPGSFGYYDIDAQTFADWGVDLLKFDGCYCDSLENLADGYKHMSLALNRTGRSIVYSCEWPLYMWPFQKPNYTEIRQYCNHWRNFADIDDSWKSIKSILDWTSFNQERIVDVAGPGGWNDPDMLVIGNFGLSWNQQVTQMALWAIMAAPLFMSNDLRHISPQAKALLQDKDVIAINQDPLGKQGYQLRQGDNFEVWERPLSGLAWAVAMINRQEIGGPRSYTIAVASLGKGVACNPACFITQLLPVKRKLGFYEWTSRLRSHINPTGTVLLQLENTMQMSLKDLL
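Inhibition or activation of alpha-galactosidase in human spleen homogenate is scored by 4-MU fluorescence after 40 min at 37C, pH 5.0, with 1 mM substrate. AC50s come from concentration-response fitted to the Hill equation.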
12-hLO inh = blocks human 12-lipoxygenase activity | purified 12-hLO, xylenol orange hydroperoxide absorbance | AID 1452 | P18054 | Potency, µM (doses to about 57.1 µM), actives largely listed as inhibitors | hit rate 0.12% among 150,000; note: nearly all actives have a fitted effect of over 55% in size
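Purified human 12hLO (150 nM final) was preincubated with compounds for 15 min at room temperature in 25 mM Hepes pH 7.0, 0.01% Triton X-100, then reacted with 40 uM arachidonic acid for 30 min. Hydroperoxide was detected with ferrous iron/xylenol orange.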
A number is an active result; [ ] = dose if it differs, or a comment. The list is not random: actives were taken first. Their share in the collection is about 10%. Unless noted, calls come from the whole dose curve; as a rule, active = well fitted curve in the direction sought with a large enough effect; inconclusive = small, poorly fitted or top-dose-only effect, or another doubt; inactive = no such curve, though single readings can be large; an effect the other way counts as inactive or inconclusive.

How did CC(SCC(=O)Nc1ccc(S(=O)(=O)N2CCCCC2)cc1)C(=O)O (centres undefined) do in these assays?
ALDH1A1 inh: 28µM; PNC inhibitor: inactive; GLA inh pH 4.5: inactive; HPGD block: inactive; GLA spleen mod: inactive; 12-hLO inh: inactive

Results for CC(/C=N/NC(=O)c1cc(-c2cccs2)[nH]n1)=C\c1ccccc1 ?
ALDH1A1 inh: inactive; PNC inhibitor: inactive; GLA inh pH 4.5: inactive; HPGD block: inactive; GLA spleen mod: inactive; 12-hLO inh: inactive

What do the screens show for `O=C(NC1CCCC1)C(c1cccs1)N(Cc1ccco1)C(=O)Cn1nnc(-c2cccs2)n1` (centres undefined)?
ALDH1A1 inh: inactive; PNC inhibitor: inconclusive; GLA inh pH 4.5: inactive; HPGD block: inactive; GLA spleen mod: inactive; 12-hLO inh: inactive

How did Cc1nc2cnc(N(C)C)nc2n(-c2ccccc2)c1=O do in these assays?
ALDH1A1 inh: inconclusive; GLA spleen mod: inactive

Results for Cc1nc(NC(=O)c2oc3ccccc3c2C)sc1C(=O)N(C)C ?
ALDH1A1 inh: inactive; PNC inhibitor: inactive; GLA inh pH 4.5: inactive; HPGD block: 32µM; GLA spleen mod: inactive; 12-hLO inh: inactive

Results for O=c1c2ccccc2nc(-c2ccccc2)n1Cc1ccc(Cl)cc1 ?
ALDH1A1 inh: 6.3µM; PNC inhibitor: inactive; GLA inh pH 4.5: inactive; HPGD block: inactive; GLA spleen mod: inactive; 12-hLO inh: inactive

What do the screens show for `CN(c1ccccc1)S(=O)(=O)c1cccc(C(=O)Nc2ccc3c(c2)CCC3)c1`?
ALDH1A1 inh: 10µM; PNC inhibitor: inconclusive; GLA inh pH 4.5: inactive; HPGD block: inactive; GLA spleen mod: inactive; 12-hLO inh: inactive

Results for CC1(C)CC(C(CC(=O)N2CCCC2)Cc2ccccc2)CCO1 (centres undefined) ?
GLA inh pH 4.5: inactive; GLA spleen mod: inactive

How did CCCC(=O)NCc1cc(-c2nn(C)c(=O)c3ccccc23)ccc1C do in these assays?
ALDH1A1 inh: inactive; PNC inhibitor: inactive; GLA inh pH 4.5: inactive; HPGD block: 17.8µM; GLA spleen mod: inactive; 12-hLO inh: inactive

Results for CCOC(=O)Cc1csc(SCC(=O)NC2CCCC(C)C2C)n1 (centres undefined) ?
ALDH1A1 inh: inconclusive; PNC inhibitor: inconclusive; GLA inh pH 4.5: inactive; HPGD block: 25µM; GLA spleen mod: inactive; 12-hLO inh: inactive

How did CC1=NN(C(N)=S)C(=O)C1N=Nc1cccc2ccccc12 (centres undefined) do in these assays?
ALDH1A1 inh: 14µM; GLA inh pH 4.5: inactive; GLA spleen mod: inactive

What do the screens show for `CCCCCN1CN(S(=O)(=O)c2cccs2)c2nc3ccccc3nc21`?
GLA inh pH 4.5: inactive; GLA spleen mod: inactive

What do the screens show for `COc1ccc(Oc2ncc3nc(-c4ccc(F)cc4)c(=O)n(Cc4cccs4)c3n2)cc1`?
ALDH1A1 inh: inconclusive; GLA spleen mod: inactive

Results for COc1cccc(C(=O)Nc2ccc3c(c2)C(=O)N(CCC(=O)O)C3=O)c1 ?
ALDH1A1 inh: inactive; PNC inhibitor: inconclusive; GLA inh pH 4.5: inactive; HPGD block: inactive; GLA spleen mod: inactive; 12-hLO inh: inactive

What do the screens show for `C=CCOC(=O)N[C@@H](c1cccs1)C(C(C)=O)C(C)=O`?
ALDH1A1 inh: inactive; GLA inh pH 4.5: inactive; HPGD block: inactive; GLA spleen mod: inactive

Results for COC(=O)c1ccccc1-c1ccc(C(c2c(C)[nH][nH]c2=O)c2c(C)[nH][nH]c2=O)o1 ?
ALDH1A1 inh: inactive; GLA inh pH 4.5: inactive; GLA spleen mod: inactive

How did CN(C)c1ccc(N=Cc2nc(-c3ccccc3)oc2OC(=O)c2ccccc2)cc1 do in these assays?
ALDH1A1 inh: inactive; PNC inhibitor: inactive; GLA inh pH 4.5: inactive; HPGD block: inactive; GLA spleen mod: inactive; 12-hLO inh: inactive

What do the screens show for `CC(C)=CC(=O)NCc1c(Cl)cccc1-n1cccc1`?
ALDH1A1 inh: inactive; PNC inhibitor: inactive; GLA inh pH 4.5: inactive; HPGD block: inactive; GLA spleen mod: inactive; 12-hLO inh: inactive

How did CCOC(=O)c1nc(Nc2cc(C)cc(C)c2)c2ccccc2n1 do in these assays?
ALDH1A1 inh: inactive; GLA inh pH 4.5: inactive; GLA spleen mod: inactive

How did Cc1cccc2c(N)c3c(nc12)CCCC3 (tested in a mixture with another compound) do in these assays?
ALDH1A1 inh: inactive; GLA inh pH 4.5: inactive; GLA spleen mod: inactive

How did O=C(c1ccc2ccccc2c1)C1CCCN(S(=O)(=O)c2cccnc2)C1 (centres undefined) do in these assays?
ALDH1A1 inh: 25µM; GLA inh pH 4.5: inactive; GLA spleen mod: inactive

Results for CC(/C=C/c1ccco1)=N\NC(=O)c1cccnc1 ?
ALDH1A1 inh: 7.9µM; PNC inhibitor: inactive; GLA inh pH 4.5: inactive; HPGD block: inactive; GLA spleen mod: inactive; 12-hLO inh: inactive

What do the screens show for `CC(=O)OCC1=C(C(=O)O)N2C(=O)C(NC(=O)Cc3cccs3)C2SC1` (centres undefined)?
ALDH1A1 inh: inactive; GLA inh pH 4.5: inactive; HPGD block: 20µM; GLA spleen mod: inconclusive; 12-hLO inh: inactive

What do the screens show for `C(=N\Nc1nc(Nc2ccccc2)nc(Nc2ccccc2)n1)/c1ccncc1`?
ALDH1A1 inh: inactive; GLA inh pH 4.5: inactive; GLA spleen mod: inactive

How did CCC(C(=O)NC1CCCCC1)n1c(SCc2ccccc2F)nc2ccncc21 (centres undefined) do in these assays?
ALDH1A1 inh: inactive; PNC inhibitor: inactive; GLA inh pH 4.5: inactive; HPGD block: inactive; GLA spleen mod: inactive; 12-hLO inh: inactive

Results for Clc1ccc2c(NCc3ccco3)ncnc2c1 ?
ALDH1A1 inh: inactive; PNC inhibitor: inactive; GLA inh pH 4.5: inactive; HPGD block: inactive; GLA spleen mod: inactive; 12-hLO inh: inactive

How did CCSc1nnc(NC(=O)c2ccco2)s1 do in these assays?
ALDH1A1 inh: inactive; PNC inhibitor: inconclusive; GLA inh pH 4.5: inactive; HPGD block: inactive; GLA spleen mod: inactive; 12-hLO inh: inactive

What do the screens show for `Oc1ccc(-c2cn3c(n2)SCC3)cc1O`?
ALDH1A1 inh: 6.31µM; PNC inhibitor: inactive; GLA inh pH 4.5: inactive; HPGD block: 2.24µM; GLA spleen mod: inactive; 12-hLO inh: inactive

What do the screens show for `O=C(/C=C/c1ccccc1Cl)NCc1ccco1`?
ALDH1A1 inh: inconclusive; PNC inhibitor: inconclusive; GLA inh pH 4.5: inactive; HPGD block: 14µM; GLA spleen mod: inactive; 12-hLO inh: inactive

How did Cc1n[nH]c(=O)nc1NCC1CCCO1 (centres undefined) do in these assays?
ALDH1A1 inh: inconclusive; PNC inhibitor: inactive; GLA inh pH 4.5: inactive; HPGD block: 28.2µM; GLA spleen mod: inactive; 12-hLO inh: inactive

What do the screens show for `CCCCn1nnnc1SCC(=O)Nc1ccc2c(c1)OCCO2`?
ALDH1A1 inh: 4.5µM; PNC inhibitor: inactive; GLA inh pH 4.5: inactive; HPGD block: inactive; GLA spleen mod: inactive; 12-hLO inh: inactive

How did O=C(c1ccc2c(c1)OCO2)N1CCN=C1SCc1ccccc1 do in these assays?
ALDH1A1 inh: 11µM; PNC inhibitor: inactive; GLA inh pH 4.5: inactive; HPGD block: inconclusive; GLA spleen mod: inactive; 12-hLO inh: inactive
